Bioassay records deposited in PubChem by several laboratories.
The list is not random: actives were taken first. Their share in the collection is about 2.4%.
TNF necrop inh: inhibitors of TNF-alpha induced necroptosis in Jurkat FADD-/- cells. 220,000 compounds, 0.068% hits. Jurkat FADD-/- TNF necroptosis rescue, ATP luminescence, 24 h; 0 = TNF only, 100 = no-TNF cells. activation (protection from cell death), % at 10 µM;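 active = activation, meaning protection from cell death, of at least 50% relative to plate controls; inactive = activation below 50%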;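 note: necroptosis triggered by 40 ng/mL TNF-alpha added together with compound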
PKD1 inh: PKD1 (human) kinase inhibition. PKD1 kinase fluorescence polarization assay. 200,000 compounds, 0.056% hits. Q15139. inhibition, % (test concentration not listed). AID 797; in the data active = inhibition above about 50%
L929 necroptosis: blocks zVAD induced death of L929 cells. L929 zVAD necroptosis rescue, ATP luminescence, 24 h; with zVAD 60 µM. viability rescue, % at 10 µM. 220,000 compounds, 0.38% hits;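 active = activation, scaled between plate controls, above about 75%, limit read from the data; inactive = activation under that limit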;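 note: 0% = zVAD with DMSO and 100% = DMSO alone without zVAD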
Redox H2O2 prof: compounds producing H2O2 with reducing agent – biochemical, NIH compound library profiling, artefact control for MLSCN library redox annotation, primary screen; AID 878; 200,000 compounds, 0.03% hits; activation, % at 10 µM; DTT-dependent redox cycling H2O2, phenol red/HRP absorbance; 100% = 100 µM peroxide control, 0% = buffer;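 active = activation of at least 50% relative to the plate's high and low controls in the primary single-dose screen; inactive = activation below 50%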;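 note: compound incubated with DTT at 0.8 mM final as the reducing agent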
WT yeast gro inh: growth inhibition of WT yeast, mitochondrial fusion screen; mitochondrial fusion phenotypic screen, WT strain; inhibition, % at 10 µM; 190,000 compounds, 2.1% hits; AID 1362; in the data active = inhibition above about 58%; tested in S. cerevisiae
PERK inh: inhibitors of human PERK kinase; CHO PERK-DD fusion, SEAP luminescence translation reporter; Q9NZJ5; 220,000 compounds, 0.17% hits; inhibition, % at 5.6 µM;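 active = inhibition above the mean inhibition of all tested compounds plus 3 SD, set separately per screening campaign, cut at about 2.9% in these data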;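 note: PERK kinase domain activated by AP20187 dimerizer at 100 nM; 0% = DMSO with dimerizer and 100% = rapamycin at 8.4 µM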
Numbers without * were called inactive; · = not tested or not shown.

SMILES	TNF necrop inh	PKD1 inh	L929 necroptosis	Redox H2O2 prof	WT yeast gro inh	PERK inh
COc1ccc(CCNC(=O)c2cc(-c3ccc(Cl)c(Cl)c3)oc2C)cc1	1.1	-0.9	1.0	1.3	40.4	0.7
COc1ccc(CCNC(=S)Nc2ccccc2C)cc1	-11.2	-6.4	-0.1	0.0	1.1	1.9
COC(=O)CCSCC(=O)N1N=C(c2ccc(Br)cc2)CC1c1cccc(OC)c1OC (stereo not drawn)	1.6	-3.9	2.1	-0.5	38.0	0.1
Cc1ccc(N=Nc2c(O)n(CN3CCOCC3)c3ccccc23)cc1	-2.9	9.1	85.2*	-1.7	9.5	0.1
COc1ccc(CNC(=O)COC(=O)CC2CCCC2)cc1	-0.2	4.7	0.7	-0.1	-20.2	1.3
NC(=O)c1ccsc1NC(=O)c1ccc2c(c1)CCCC2	-16.4	-3.0	·	0.5	69.7*	-0.4
Cc1cc(N/N=C/c2ccccc2)nc(NCc2ccccc2)n1	4.5	3.4	7.1	0.6	61.8*	-0.3
COc1ccc(C(=O)Nc2nc3nccc(-c4ccccc4)n3n2)cc1	-0.7	-3.1	3.9	0.3	-8.5	-1.4
CCOC(=O)c1ccc(NC(=S)N2CCSC2c2ccc(Cl)cc2)cc1 (stereo not drawn)	-3.0	4.2	2.7	0.0	59.8*	0.7
CC1CN(Cc2ccccc2)C(C)CC1O (stereo not drawn)	1.3	-3.3	0.0	1.5	-5.0	0.7
CCC(Sc1nc(-c2ccccc2)cc(=O)[nH]1)C(=O)O (stereo not drawn)	0.4	-5.1	0.9	-0.1	4.7	3.0*
COC(=O)N/N=C/c1cc(Cl)cc(Cl)c1OCc1ccc(F)cc1	0.6	4.5	0.7	0.0	2.2	0.5
COc1ccc(OCC2c3cc(OC)c(OC)cc3CCN2C(=O)C(C)C)cc1 (stereo not drawn)	0.1	-7.7	-0.6	0.1	-3.3	-0.1
Cc1ccc(NC(=O)c2[nH]cnc2C(=O)NN)cc1	-2.5	-5.9	1.2	1.5	-2.5	0.4
CCCCC(=O)NC(=S)Nc1cccc(NC(=O)c2ccco2)c1	2.5	-13.1	2.7	0.2	11.2	-0.1
CC1(c2ccc([N+](=O)[O-])cc2)CC(C)(C)N(C(=O)c2ccccc2)c2ccccc21 (stereo not drawn)	-0.5	-1.9	0.3	1.2	77.1*	0.3
Cc1cc(C)n(C(=O)/C(C#N)=N/Nc2cc(Cl)cc(Cl)c2)n1	-4.5	-5.8	-0.4	-0.6	85.1*	-0.4
CN(C)c1nc(Cl)nc(N(C#N)CCOc2ccccc2)n1	-2.5	3.0	-2.0	-0.3	-18.3	1.1
Cc1ccc(C(=O)Nc2ncc(C)s2)o1	1.4	-0.3	60.4	0.1	18.4	-1.2
Cc1ccc(C)c(N=Nc2nc3ccccc3n2C)c1	-12.1	-1.4	0.0	1.7	82.4*	0.1
O=c1n(-c2ccccc2)c(=O)n2n1CC(O)C2	-0.9	2.4	1.3	-0.7	-12.5	0.9
O=C(NCc1ccco1)c1cc(-c2ccccc2)on1	-5.8	-7.2	0.7	1.1	59.7*	0.6
CC12CCC(C(=O)N(Cc3ccccc3)Cc3ccccc3)(OC1=O)C2(C)C (stereo not drawn)	-1.8	-3.0	-1.5	0.1	79.0*	-1.3
Cc1ccc(/C=C/c2ccc(=O)n(Cc3ccc(Cl)cc3Cl)n2)cc1	-3.0	9.0	1.1	2.6	-6.0	3.0*
COC(=O)C1=C(C)N(Cc2ccco2)C(=O)N[C@H]1c1cccc(C(F)(F)F)c1	-1.5	0.3	-0.6	0.3	-0.8	0.4
Cc1ccc2nc(SCC(=O)N(CC(C)C)c3c(N)n(Cc4ccccc4)c(=O)[nH]c3=O)[nH]c2c1	-0.8	·	-0.8	·	·	-0.6
Fc1cccc(CN2CCN(c3nc4nonc4nc3NC3CC3)CC2)c1	1.0	-0.6	-1.0	-1.0	·	1.1
Cn1c(NC(=O)c2ccc(S(=O)(=O)N3CCOCC3)cc2)cc(=O)n(C)c1=O	2.5	0.2	0.9	0.5	-2.4	0.9
CCCn1c(N2CCC(Cc3ccccc3)CC2)nc2c1c(=O)[nH]c(=O)n2C	-6.8	4.7	-0.1	0.0	67.6*	-1.4
O=C(c1ccc(F)cc1)C1CCN(C(=S)NCC2CCCO2)CC1 (stereo not drawn)	-1.6	-0.4	-0.6	0.2	3.8	0.0
